The results in this text go back to publication PMC7862700, “An all-to-all approach to the identification of sequence-specific readers for epigenetic DNA modifications on cytosine”.

Common to all, as to experiment: DAPPL (digital affinity profiling via proximity ligation, sequencing); 10 mM Tris-HCl pH 7.5, 50 mM NaCl, 1 mM DTT, 4% glycerol, room temperature, 30 min; GST-TFs on glutathione beads, 16-mer random dsDNA library, 0.1% formaldehyde crosslink after washing; high values mean tight binding
What all share (conditions): protein: recombinant; tags: N-terminal GST; dsDNA, one strand shown

One assay concerns the target T1, FLI1 (Homo sapiens, UniProt Q01543 1-452).
T1 sequence: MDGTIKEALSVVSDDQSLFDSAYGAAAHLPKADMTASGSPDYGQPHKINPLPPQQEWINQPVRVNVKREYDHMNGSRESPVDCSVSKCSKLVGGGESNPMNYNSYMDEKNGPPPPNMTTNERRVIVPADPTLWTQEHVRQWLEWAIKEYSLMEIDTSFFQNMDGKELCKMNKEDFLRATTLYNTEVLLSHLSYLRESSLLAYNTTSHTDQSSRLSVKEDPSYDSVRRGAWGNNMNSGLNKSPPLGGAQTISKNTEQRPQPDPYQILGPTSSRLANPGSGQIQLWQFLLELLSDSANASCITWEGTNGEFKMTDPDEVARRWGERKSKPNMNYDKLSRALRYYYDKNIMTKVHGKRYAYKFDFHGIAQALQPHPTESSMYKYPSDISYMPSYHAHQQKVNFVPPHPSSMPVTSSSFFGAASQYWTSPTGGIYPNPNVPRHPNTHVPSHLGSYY
A digest of the protocol:
(§1)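 Each value of binding signal is a hexamer's read frequency for a factor divided by the same hexamer's frequency in the tag-only sample. Barcoded, bead-captured GST fusions of human transcription factors made in yeast were pooled with that sample and incubated with 200 nmole of a random double-stranded 16-mer DNA library in Tris/NaCl/DTT/glycerol buffer at room temperature for 30 min. Washing, 0.1% formaldehyde crosslinking, proximity ligation, PCR and Illumina NextSeq500 sequencing followed.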

The next assay deals with T2, ELK1 (Homo sapiens, UniProt P19419 1-428).
T2 sequence: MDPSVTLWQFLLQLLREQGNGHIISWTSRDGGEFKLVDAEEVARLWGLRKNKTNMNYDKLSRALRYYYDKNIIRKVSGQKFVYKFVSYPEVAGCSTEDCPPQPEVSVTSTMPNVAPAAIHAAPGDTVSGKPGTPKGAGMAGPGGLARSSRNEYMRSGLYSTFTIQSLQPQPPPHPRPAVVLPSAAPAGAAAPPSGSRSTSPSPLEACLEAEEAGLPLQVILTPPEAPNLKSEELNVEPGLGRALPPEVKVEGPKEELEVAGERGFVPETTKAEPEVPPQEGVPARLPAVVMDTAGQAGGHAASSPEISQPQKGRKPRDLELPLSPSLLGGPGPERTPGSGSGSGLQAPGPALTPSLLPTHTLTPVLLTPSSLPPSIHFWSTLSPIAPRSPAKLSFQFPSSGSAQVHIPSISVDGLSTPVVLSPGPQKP
Summed up:
as §1

In another assay the target is T3, GABPA (Homo sapiens, UniProt Q06546 1-454).
T3 sequence: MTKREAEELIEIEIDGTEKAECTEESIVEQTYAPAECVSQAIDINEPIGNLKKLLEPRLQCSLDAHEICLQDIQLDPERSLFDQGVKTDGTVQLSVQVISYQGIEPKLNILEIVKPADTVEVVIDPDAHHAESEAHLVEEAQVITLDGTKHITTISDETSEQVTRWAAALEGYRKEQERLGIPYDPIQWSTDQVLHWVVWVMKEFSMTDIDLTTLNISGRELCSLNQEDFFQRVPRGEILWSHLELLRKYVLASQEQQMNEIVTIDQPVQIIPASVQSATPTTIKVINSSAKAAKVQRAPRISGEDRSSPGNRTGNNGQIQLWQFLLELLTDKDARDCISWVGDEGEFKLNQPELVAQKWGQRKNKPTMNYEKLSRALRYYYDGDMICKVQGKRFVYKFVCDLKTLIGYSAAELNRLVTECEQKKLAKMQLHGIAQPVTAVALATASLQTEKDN
Summed up:
as §1

The next assay has as its target ELF1 (Homo sapiens, UniProt P32519 1-619). A digest of the protocol: as §1
A further assay concerns the target SPIB (Homo sapiens, UniProt Q01892 1-262). Summed up: as §1
A further assay has as its target ELF4 (Homo sapiens, UniProt Q99607 1-663). A digest of the protocol:
as §1

In a further assay the target is T4, ELK4 (Homo sapiens, UniProt P28324-2 1-405).
T4 sequence: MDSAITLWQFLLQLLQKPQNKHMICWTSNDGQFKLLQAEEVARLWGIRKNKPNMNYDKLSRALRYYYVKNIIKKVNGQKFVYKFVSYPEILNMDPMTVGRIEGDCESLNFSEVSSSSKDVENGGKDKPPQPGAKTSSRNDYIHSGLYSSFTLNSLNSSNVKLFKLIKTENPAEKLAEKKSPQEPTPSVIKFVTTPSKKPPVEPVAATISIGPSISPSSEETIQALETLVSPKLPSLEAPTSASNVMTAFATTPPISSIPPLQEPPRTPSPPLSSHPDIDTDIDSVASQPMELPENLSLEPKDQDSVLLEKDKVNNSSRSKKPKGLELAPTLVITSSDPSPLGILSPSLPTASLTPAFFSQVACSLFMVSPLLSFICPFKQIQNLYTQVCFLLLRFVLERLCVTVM
Summed up: as §1

Another assay has as its target T5, ELF3 (Homo sapiens, UniProt P78545 1-371).
T5 sequence: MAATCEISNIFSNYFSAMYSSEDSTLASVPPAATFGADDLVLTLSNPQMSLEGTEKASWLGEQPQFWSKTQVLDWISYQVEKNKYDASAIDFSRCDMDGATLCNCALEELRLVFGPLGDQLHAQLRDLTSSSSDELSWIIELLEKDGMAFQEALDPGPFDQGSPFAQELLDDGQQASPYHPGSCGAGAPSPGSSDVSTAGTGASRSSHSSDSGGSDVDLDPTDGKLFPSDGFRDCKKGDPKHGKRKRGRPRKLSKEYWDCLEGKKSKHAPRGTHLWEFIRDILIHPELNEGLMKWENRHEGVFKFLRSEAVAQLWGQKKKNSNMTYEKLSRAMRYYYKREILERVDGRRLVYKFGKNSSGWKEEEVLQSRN
Summed up: as §1

The target of a further assay is T6, ERF (Homo sapiens, UniProt P50548 1-548).
T6 sequence: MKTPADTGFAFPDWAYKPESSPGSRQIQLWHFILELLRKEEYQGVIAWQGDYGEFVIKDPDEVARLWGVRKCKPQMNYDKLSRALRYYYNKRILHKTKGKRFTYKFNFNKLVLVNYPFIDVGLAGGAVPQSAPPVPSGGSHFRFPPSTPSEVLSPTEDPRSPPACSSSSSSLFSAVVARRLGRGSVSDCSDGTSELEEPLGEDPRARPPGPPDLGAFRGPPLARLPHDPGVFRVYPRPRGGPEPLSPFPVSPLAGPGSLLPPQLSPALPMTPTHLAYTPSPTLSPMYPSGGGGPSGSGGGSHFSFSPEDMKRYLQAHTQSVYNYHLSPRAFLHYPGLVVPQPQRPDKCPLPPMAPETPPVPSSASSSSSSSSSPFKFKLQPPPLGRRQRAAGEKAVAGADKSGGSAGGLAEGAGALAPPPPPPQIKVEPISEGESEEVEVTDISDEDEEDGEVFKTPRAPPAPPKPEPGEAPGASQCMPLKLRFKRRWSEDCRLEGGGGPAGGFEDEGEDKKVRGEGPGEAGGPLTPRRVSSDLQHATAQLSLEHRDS
Summed up: as §1

The next assay has as its target T7, ETV7 (Homo sapiens, UniProt Q9Y603 1-341).
T7 sequence: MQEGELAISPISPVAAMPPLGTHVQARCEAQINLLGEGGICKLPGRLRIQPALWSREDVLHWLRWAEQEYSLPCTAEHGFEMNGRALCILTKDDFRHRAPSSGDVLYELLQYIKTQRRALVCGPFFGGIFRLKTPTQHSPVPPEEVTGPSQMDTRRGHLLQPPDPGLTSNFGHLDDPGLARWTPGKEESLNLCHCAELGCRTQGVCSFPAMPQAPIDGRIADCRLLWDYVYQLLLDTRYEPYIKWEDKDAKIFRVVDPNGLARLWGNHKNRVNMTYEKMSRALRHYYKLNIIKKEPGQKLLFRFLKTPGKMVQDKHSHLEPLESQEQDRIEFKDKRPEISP
A digest of the protocol: as §1

Chain of ELF4 (Q99607 whole entry): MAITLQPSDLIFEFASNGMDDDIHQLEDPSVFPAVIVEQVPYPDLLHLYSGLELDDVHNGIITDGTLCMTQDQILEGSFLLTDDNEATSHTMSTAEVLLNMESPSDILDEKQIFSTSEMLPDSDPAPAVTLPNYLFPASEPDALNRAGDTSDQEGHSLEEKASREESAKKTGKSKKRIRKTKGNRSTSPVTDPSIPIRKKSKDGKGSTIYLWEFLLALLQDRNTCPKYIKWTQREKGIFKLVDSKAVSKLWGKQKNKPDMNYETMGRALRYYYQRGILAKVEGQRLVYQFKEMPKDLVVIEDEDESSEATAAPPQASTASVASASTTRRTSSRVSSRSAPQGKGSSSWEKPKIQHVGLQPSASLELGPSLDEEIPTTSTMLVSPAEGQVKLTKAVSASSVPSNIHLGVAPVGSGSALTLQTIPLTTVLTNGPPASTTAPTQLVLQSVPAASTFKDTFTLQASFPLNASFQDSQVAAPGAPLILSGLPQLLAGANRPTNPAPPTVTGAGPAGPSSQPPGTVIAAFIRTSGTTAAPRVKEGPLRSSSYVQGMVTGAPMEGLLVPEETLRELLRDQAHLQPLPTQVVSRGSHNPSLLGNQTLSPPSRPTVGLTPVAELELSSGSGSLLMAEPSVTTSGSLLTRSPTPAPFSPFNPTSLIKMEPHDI
Chain of ELF1 (P32519 whole entry): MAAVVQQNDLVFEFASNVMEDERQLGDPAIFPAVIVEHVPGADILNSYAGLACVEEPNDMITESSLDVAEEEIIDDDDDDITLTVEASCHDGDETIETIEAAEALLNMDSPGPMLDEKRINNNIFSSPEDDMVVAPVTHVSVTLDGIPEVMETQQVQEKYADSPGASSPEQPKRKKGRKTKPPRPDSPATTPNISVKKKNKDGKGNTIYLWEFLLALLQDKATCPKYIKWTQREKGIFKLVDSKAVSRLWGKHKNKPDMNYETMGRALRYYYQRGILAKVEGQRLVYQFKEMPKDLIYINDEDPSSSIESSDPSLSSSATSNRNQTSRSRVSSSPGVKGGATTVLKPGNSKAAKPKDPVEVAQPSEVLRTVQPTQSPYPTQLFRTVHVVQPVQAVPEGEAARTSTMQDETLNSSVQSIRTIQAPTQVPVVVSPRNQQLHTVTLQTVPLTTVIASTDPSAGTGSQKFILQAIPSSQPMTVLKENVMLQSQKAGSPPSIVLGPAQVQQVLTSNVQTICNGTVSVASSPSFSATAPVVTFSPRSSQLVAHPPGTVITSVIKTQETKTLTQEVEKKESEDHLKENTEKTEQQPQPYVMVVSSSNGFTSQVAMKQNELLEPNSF
Chain of SPIB (Q01892 whole entry): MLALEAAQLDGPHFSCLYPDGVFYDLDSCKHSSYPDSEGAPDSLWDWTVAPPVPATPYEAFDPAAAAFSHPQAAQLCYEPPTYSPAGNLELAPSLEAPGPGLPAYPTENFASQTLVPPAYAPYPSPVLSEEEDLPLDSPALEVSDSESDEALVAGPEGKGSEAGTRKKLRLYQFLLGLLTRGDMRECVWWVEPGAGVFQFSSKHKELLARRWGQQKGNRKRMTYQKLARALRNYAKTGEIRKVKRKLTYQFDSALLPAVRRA

CACCCA: the binding signal with FLI1 was 1.1 fold enrichment (6-mer frequency, TF over GST control); in the assay with ELK1, 1.12 fold enrichment (6-mer frequency, TF over GST control); with GABPA it was 1.11 fold enrichment (6-mer frequency, TF over GST control); in the assay with ELF1 it was 1.01 fold enrichment (6-mer frequency, TF over GST control); in the assay with SPIB it was 1.03 fold enrichment (6-mer frequency, TF over GST control); in the assay with ELF4 it was 1.12 fold enrichment (6-mer frequency, TF over GST control). The binding signal with ELK4 was 1.04 fold enrichment (6-mer frequency, TF over GST control); with ELF3, 1.14 fold enrichment (6-mer frequency, TF over GST control); in the assay with ERF, 1.06 fold enrichment (6-mer frequency, TF over GST control); in the assay with ETV7 it was 1.03 fold enrichment (6-mer frequency, TF over GST control).
